In PubChem BioAssay (NCATS) one finds activation, Potency and outcome data, which are given here for 27 compounds.

Several values for one entry are separate records, joined by “and”; a condition that tells them apart may be missing. Identical values can stand only once. Results filed as inconclusive are left out. Activity calls are given as the source filed them. Unless noted, calls come from the whole dose curve.

Chain of Tumor necrosis factor (Homo sapiens) (P01375 whole entry, looked up): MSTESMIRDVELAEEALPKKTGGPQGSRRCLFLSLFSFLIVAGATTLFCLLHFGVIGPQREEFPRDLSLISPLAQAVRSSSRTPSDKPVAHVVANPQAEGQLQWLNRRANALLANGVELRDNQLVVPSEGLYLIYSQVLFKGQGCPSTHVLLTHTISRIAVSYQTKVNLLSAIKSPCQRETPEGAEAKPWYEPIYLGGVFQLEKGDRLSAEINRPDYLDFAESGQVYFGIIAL

Tested on in the first assay: not listed separately
Put plainly: qHTS assay for small molecule activators of the p53 signaling pathway (AID 651743; active = well fitted activation curve with a large enough effect in the signal ratio, not every such curve was filed as active; the % refers to the signal ratio; note: potency is the fitted concentration of half-maximal effect; for activation: % of control where 0% means no effect). The following applies: HCT-116 p53RE-bla, beta-lactamase FRET ratio, 16 h; activation: active compounds read high. In short, it runs like this:
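p53RE-bla HCT-116 cells carrying a beta-lactamase reporter under p53 response elements were exposed to compounds for 16 hours at 37 C. Reporter activity read as fluorescence after 2 hours at room temperature with LiveBLAzer B/G FRET substrate.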
`CN(C)C(=O)Nc1ccc(Cl)c(Cl)c1`: the activation is 3.41% (inactive). For `CCCCCCCCCCCCCCCC(=O)O`, the activation is 1.38% (inactive). Still for that read-out and setting: under `C=C[C@@]1(C)CC(=O)[C@]2(O)[C@@]3(C)[C@@H](O)CCC(C)(C)[C@@H]3[C@H](O)[C@H](OC(C)=O)[C@@]2(C)O1` stands -4.19% (inactive); under `CCCCCCCC/C=C\CCCCCCCCN`, 4.37% (inactive).

As to `Oc1c(Cl)cc(Cl)c(Cl)c1Cc1c(O)c(Cl)cc(Cl)c1Cl`, the Potency is 7.94 µM (active) and 12.6 µM (active).

Tested on in a further assay: not listed separately
Put plainly: qHTS assay for small molecule activators of the nuclear factor-kappa B (NF-kB) signaling pathway (AID 651749; active = well fitted activation curve with a large enough effect in the signal ratio; the % refers to the signal ratio; note: % of control where 0% means no effect). The following applies: NF-kB-bla ME-180 cells, beta-lactamase FRET ratio, 16 h; active compounds read high. In short, it runs like this: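 NF-kB-bla ME-180 cells carrying a beta-lactamase reporter under an NF-kB response element, 2,000 cells/well, exposed to compound for 16 hr at 37C; FRET-based beta-lactamase fluorescence read-out of pathway activation.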
Consider `COc1ccc(C(Cl)=C(c2ccc(OC)cc2)c2ccc(OC)cc2)cc1`, for which the activation was 3.39% (inactive). Still for that read-out and setting: the value for `OC[C@H]1O[C@@H]2O[C@H]3[C@H](O)[C@@H](O)[C@@H](O[C@H]4[C@H](O)[C@@H](O)[C@@H](O[C@H]5[C@H](O)[C@@H](O)[C@@H](O[C@H]6[C@H](O)[C@@H](O)[C@@H](O[C@H]7[C@H](O)[C@@H](O)[C@@H](O[C@H]8[C@H](O)[C@@H](O)[C@@H](O[C@H]1[C@H](O)[C@H]2O)O[C@@H]8CO)O[C@@H]7CO)O[C@@H]6CO)O[C@@H]5CO)O[C@@H]4CO)O[C@@H]3CO` was -1.13% (inactive); that for `CCCN(CCC)S(=O)(=O)c1ccc(C(=O)O)cc1` was 0.183% (inactive) and -3.09% (inactive). Regarding `CCCCOC(=O)CC(CC(=O)OCCCC)(OC(C)=O)C(=O)OCCCC`, the activation was -0.845% (inactive). On to `C#C[C@]1(O)CC[C@H]2[C@@H]3CCC4=Cc5oncc5C[C@]4(C)[C@H]3CC[C@@]21C`, for which the activation is 0.141% (inactive). For `CCCCCCCCCCCCCC(=O)OC(C)C`, the activation was 0.876% (inactive). Regarding `CC1(COc2ccc(CC3SC(=O)NC3=O)cc2)CCCCC1` (stereo unspecified), the activation was 0.57% (inactive).

Take `CCCCCCCCOc1ccc(C(=O)c2ccccc2)c(O)c1`: the activation was -6.3% (inactive). In the case of `O=C(O)c1ccc(S(=O)(=O)N(Cl)Cl)cc1`, the activation was -0.114% (inactive).

On to `CC(C)(C)CC(C)(C)c1ccc(O)c(-n2nc3ccccc3n2)c1`, for which the activation was 1.97% (inactive). Consider `CCCCC(CC)COC(=O)c1ccc(N(C)C)cc1` (stereo unspecified), for which the activation was -1.46% (inactive) and -0.821% (inactive). On the same count and under the same terms, under `C=C[C@H]1CN2CC[C@H]1C[C@@H]2[C@@H](O)c1ccnc2ccc(OC)cc12` stands -0.176% (inactive); under `NCCNc1cccc2ccccc12`, -0.261% (inactive) and 2.79% (inactive); under `CC1(C)OC[C@@H]2O[C@@]3(C(=O)O)OC(C)(C)O[C@H]3[C@@H]2O1`, 0.144% (inactive). The same measure, in the same setting: the value for `NC(=O)c1ccccc1O` was -1.49% (inactive). Still for that read-out and setting: the value for `COc1ccc(C(=O)c2ccccc2)c(O)c1` was 0.344% (inactive) and -5.21% (inactive); that for `CCCCCCCCCCCCCCCC(=O)O` was -0.401% (inactive).

As for `CCCCCCCCCCCCCCCCO`, the activation was -1.7% (inactive). As for `Oc1c(Cl)cc(Cl)c(Cl)c1Cc1c(O)c(Cl)cc(Cl)c1Cl`, the activation was -1.07% (inactive).

Tested on in a further assay: not listed separately
Put plainly: qHTS assay for small molecule disruptors of the mitochondrial membrane potential - 1 hr assay (AID 651754). Note: nearly all actives have a fitted effect of over 35% in size. Note: potency is the fitted concentration of half-maximal effect. The conditions noted are these: series mostly up to 92.2 µM. In short, it runs like this: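 HepG2, 2,000 cells/well, overnight attachment; cpd or DMSO 1 hr, 37C/5% CO2; Mito-MPS dye 30 min, 37C; fluorescence monomer (490/535) and aggregate (540/590).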
On the technique in general: qHTS replaces the single test concentration by a dilution series.
Take `COc1ccc(C(Cl)=C(c2ccc(OC)cc2)c2ccc(OC)cc2)cc1`: the Potency is 15 µM (active).

For the compound `COc1cc([C@H]2Oc3cc([C@H]4Oc5cc(O)cc(O)c5C(=O)[C@@H]4O)ccc3O[C@@H]2CO)ccc1O`, the Potency is 18.8 µM (active). `CCCCC(CC)COC(=O)c1ccc(N(C)C)cc1` (stereo unspecified): the Potency was 7.5 µM (active).

As for `C=C[C@H]1CN2CC[C@H]1C[C@@H]2[C@@H](O)c1ccnc2ccc(OC)cc12`, the Potency entry is “inactive”. Turning to `NCCNc1cccc2ccccc12`, the Potency entry was “inactive”. In the case of `Oc1c(Cl)cc(Cl)c(Cl)c1Cc1c(O)c(Cl)cc(Cl)c1Cl`, the Potency is 2.98 µM (active).

Tested on in a further assay: not listed separately
Put plainly: qHTS assay for small molecule disruptors of the mitochondrial membrane potential - 5 hr assay (AID 651755). Note: nearly all actives have a fitted effect of over 40% in size. Note: potency is the fitted concentration of half-maximal effect. The following applies: JC-1-type ratio dye; series mostly up to 92.2 µM. In a few lines: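 HepG2 cells (2,000/well), attached overnight, exposed to compound 5 hr at 37C, then Mito-MPS dye 30 min. Fluorescence read for monomers (490/535 nm) and aggregates (540/590 nm).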
`COc1ccc(C(Cl)=C(c2ccc(OC)cc2)c2ccc(OC)cc2)cc1`: the Potency was 18.8 µM (active). Turning to `COc1cc([C@H]2Oc3cc([C@H]4Oc5cc(O)cc(O)c5C(=O)[C@@H]4O)ccc3O[C@@H]2CO)ccc1O`, the Potency was 26.6 µM (active). Still for that read-out and setting: the value for `CCCCC(CC)COC(=O)c1ccc(N(C)C)cc1` (stereo unspecified) was “inactive”.

`C=C[C@H]1CN2CC[C@H]1C[C@@H]2[C@@H](O)c1ccnc2ccc(OC)cc12`: the Potency result is “inactive”. Same read-out and setting: the value for `Oc1c(Cl)cc(Cl)c(Cl)c1Cc1c(O)c(Cl)cc(Cl)c1Cl` was 3.35 µM (active).

The next assay concerns the target Tumor necrosis factor (Homo sapiens) (UniProt P01375). Put plainly: qHTS assay to identify small molecules that stimulate Tumor Necrosis Factor-alpha (TNF-alpha) secretion (AID 651757; active = well fitted curve in the direction sought with a large enough effect in the signal ratio; the % refers to the signal ratio; note: 0% is about no effect). The following applies: Human cells, HTRF 665/615 ratio; series mostly up to 92.2 µM. In short, it runs like this:
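Read-out is HTRF, a TR-FRET sandwich of cryptate- and XL665-labeled anti-TNF-alpha antibodies detecting cytokine secreted by THP-1 cells. Cells had been incubated with test compounds at 37 C for 17 hrs beforehand.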
As to `CCOc1ccc(NC(C)=O)cc1`, the result was inactive. Still for that read-out and setting: the value for `COc1ccc(C(Cl)=C(c2ccc(OC)cc2)c2ccc(OC)cc2)cc1` was “inactive”; that for `C/C=C/c1ccc(O)c(OC)c1` was “inactive”. As to `OC[C@H]1O[C@@H]2O[C@H]3[C@H](O)[C@@H](O)[C@@H](O[C@H]4[C@H](O)[C@@H](O)[C@@H](O[C@H]5[C@H](O)[C@@H](O)[C@@H](O[C@H]6[C@H](O)[C@@H](O)[C@@H](O[C@H]7[C@H](O)[C@@H](O)[C@@H](O[C@H]8[C@H](O)[C@@H](O)[C@@H](O[C@H]1[C@H](O)[C@H]2O)O[C@@H]8CO)O[C@@H]7CO)O[C@@H]6CO)O[C@@H]5CO)O[C@@H]4CO)O[C@@H]3CO`, the outcome was inactive. With `CCCN(CCC)S(=O)(=O)c1ccc(C(=O)O)cc1`, the result was inactive. Turning to `CCOc1ccccc1C(N)=O`, the outcome was inactive. Regarding `Oc1ccc(Cl)cc1Cc1cc(Cl)ccc1O`, the outcome was inactive.

Take `CCCCC(CC)COC(=O)c1ccc(N(C)C)cc1` (stereo unspecified): the outcome was inactive. `C=C[C@H]1CN2CC[C@H]1C[C@@H]2[C@@H](O)c1ccnc2ccc(OC)cc12`: the outcome was inactive. `NC(=O)c1ccccc1O`: the result was inactive.

Regarding `COc1ccc(C(=O)c2ccccc2)c(O)c1`, the outcome was inactive.
